Source: PubChem
Sfp PPTase inh: Sfp phosphopantetheinyl transferase inhibition | Biochemical Sfp PPTase activity, qHTS | Potency, µM, inactives show largest response in the series, negative = inhibition, hits mostly inhibitors | actives 3.5% (n = 310,000) | AID 1490;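 also: the enzyme is Sfp with the accession as filed and its product quenches rhodamine fluorescence; 0% = enzyme reaction without inhibitor and -100% = no enzyme wells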
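Fluorescence-quenching assay with 15 nM Sfp, 5 uM rhodamine-CoA and 12.5 uM BHQ-2-labelled ybbR peptide in pH 7.6 Hepes/MgCl2 buffer. Enzyme was pre-incubated with compound for 15 min at room temperature. Rate was taken from the 30-min fluorescence change (525/598 nm).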
JMJD2A Tudor inh: JMJD2A Tudor domain (human) inhibition; O75164; AlphaScreen JMJD2A-Tudor / H3K4me3 peptide binding; Potency, µM (series often up to 114 µM), inactives show at the top dose activity change, negative = inhibition, most hits filed as inhibitors; actives 4.4% (n = 390,000); AID 504339; also: % is scaled to controls: 0 for no effect and ±100 for the full control effect; nearly all actives have a fitted effect of over 50% in size
TDP1 block: blocks human tyrosyl-DNA phosphodiesterase 1 | Q9NUW8 | AID 485290 | actives 0.28% (n = 350,000) | recombinant TDP1, AlphaScreen DNA substrate cleavage | Potency, µM (top dose mostly 130 µM), for inactives: at the top dose activity change, negative = inhibition, hits mostly inhibitors; also: % is scaled to controls: 0 for no effect and ±100 for the full control effect; nearly all actives have a fitted effect of over 40% in size
Target sequence (Q9NUW8 whole entry, looked up): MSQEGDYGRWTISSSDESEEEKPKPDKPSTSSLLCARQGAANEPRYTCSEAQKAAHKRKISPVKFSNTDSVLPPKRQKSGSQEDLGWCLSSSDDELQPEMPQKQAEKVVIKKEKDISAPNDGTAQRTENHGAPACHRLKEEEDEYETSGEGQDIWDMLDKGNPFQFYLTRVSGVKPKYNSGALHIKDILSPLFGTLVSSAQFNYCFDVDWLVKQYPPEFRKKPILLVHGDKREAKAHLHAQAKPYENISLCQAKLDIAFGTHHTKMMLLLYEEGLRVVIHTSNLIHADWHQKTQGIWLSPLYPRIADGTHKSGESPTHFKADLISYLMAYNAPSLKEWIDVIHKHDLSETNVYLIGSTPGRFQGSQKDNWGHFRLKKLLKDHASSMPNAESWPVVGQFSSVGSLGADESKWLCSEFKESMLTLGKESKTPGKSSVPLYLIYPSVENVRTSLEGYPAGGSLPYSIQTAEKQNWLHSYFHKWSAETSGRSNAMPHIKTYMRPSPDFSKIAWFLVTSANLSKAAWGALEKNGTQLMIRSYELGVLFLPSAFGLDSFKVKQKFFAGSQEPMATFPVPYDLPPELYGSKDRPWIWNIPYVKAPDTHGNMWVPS
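Recombinant human Tdp1 (E. coli-expressed, 1 nM final) preincubated with compounds 15 min at room temperature, then 5'-biotin/3'-phosphotyrosine-FITC DNA substrate (15 nM final) added for 5 min. AlphaScreen beads (10 ug/ml final) added 10 min; cleavage lowers signal.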
G9a block: inhibitors of human histone lysine methyltransferase G9a; actives 8.8% (n = 350,000); AID 504332; Q96KQ7; G9a H3K9 monomethylation, AlphaScreen, 2 h; Potency, µM (highest dose often 102 µM), for inactives: at the highest dose activity, negative = inhibition, most hits filed as inhibitors; also: % is scaled to controls: 0 for no effect and ±100 for the full control effect; nearly all actives have a fitted effect of over 75% in size
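Compounds were preincubated with 20 nM G9a for 15 min, after which biotinylated H3K9 peptide (500 nM) and SAM (20 uM) started a 2 h room-temperature reaction. Monomethylated product was quantified by antibody-based AlphaScreen chemiluminescence.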
BAZ2B block: inhibitors of human BAZ2B bromodomain; Q9UIF8; AlphaScreen BAZ2B-H3K14Ac peptide displacement; Potency, µM (highest dose often 114 µM), for inactives: at the top dose activity change, negative = inhibition, hits mostly inhibitors; actives 4.4% (n = 360,000); also: % is scaled to controls: 0 for no effect and ±100 for the full control effect; nearly all actives have a fitted effect of over 60% in size
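Compounds, titrated to a top concentration of 110 uM, were incubated 30 min at room temperature with preformed BAZ2B/acetyl-K14 H3 peptide complex (50 nM each). Proximity signal was measured by AlphaScreen after 20 min with beads.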
HP1b chromo inh: blocks HP1-beta chromodomain binding to methylated histone tails | Potency, µM (series often up to 114 µM), for inactives: at the highest dose activity change, negative = inhibition, hits mostly inhibitors | P83916 | AlphaScreen HP1-beta / biotin-H3K9me3 peptide binding | actives 0.56% (n = 390,000) | AID 540317; also: nearly all actives have a fitted effect of over 70% in size
Target sequence (P83916 whole entry, looked up): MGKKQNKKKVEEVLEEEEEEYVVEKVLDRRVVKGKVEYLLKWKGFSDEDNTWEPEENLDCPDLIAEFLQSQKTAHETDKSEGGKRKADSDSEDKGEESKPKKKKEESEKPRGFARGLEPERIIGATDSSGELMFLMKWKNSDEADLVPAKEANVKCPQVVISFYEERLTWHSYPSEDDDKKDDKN
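Compound inhibition of the preformed complex between 50 nM HP1-beta and 50 nM biotinylated H3K9me3 peptide was read by AlphaScreen. Buffer was PBS pH 7.4 with 0.01% Tween-20. Incubations ran 30 min at room temperature, with 10 ug/mL donor/acceptor beads.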
Active calls of the source: *; ? = inconclusive; . = not tested or not shown; [ ] = dose if it differs, or a comment. In the library only some 12% were active in any assay of this set; here they are far more common. Calls follow the shape of the dose curve; as a rule, active = well fitted curve in the direction sought with a large enough effect; inconclusive = small, poorly fitted or top-dose-only effect, or another doubt; inactive = no such curve, though single readings can be large; an effect the other way counts as inactive or inconclusive. Potency is read from the fitted curve at half-maximal effect.

SMILES	Sfp PPTase inh	JMJD2A Tudor inh	TDP1 block	G9a block	BAZ2B block	HP1b chromo inh
COc1ccc(N2CCN(C(=O)CCCn3nnnc3CN3CCOCC3)C(C)C2)cc1 (centres undefined)	13.4%	-14.6%	4.7%[56.1 µM]	?	-20.7%	7.8%
CNC(=S)N/N=C/c1c2ccccc2c(Cl)c2ccccc12	-1.5%	-7.4%	10.6%	17.8µM*	-18.7%	14.0%
O=C(NNC(=O)c1ccncc1)Nc1ccc(Cl)cc1	.	4.2%	.	.	.	19.9%
Cc1nc2nc(SCC(=O)NC3CCCCC3)nn2c(C)c1Cc1ccccc1Cl	.	-23.5%	0.0%	?	-10.3%	13.1%
CC1(C)C2CCC(C2)C1(C)NC(=O)CN1CCN(Cc2ccccc2)CC1 (centres undefined)	?	1.41µM*	.	5.62µM*	28.2µM*	15.8µM*
S=c1nc(-c2ccccc2)[nH]c2ccccc12	12.6%	-6.9%	-6.0%	50.1µM*	-25.0%	48.3%
COc1ccccc1NC(=S)c1ccccc1	31.6µM*	-21.4%	2.7%	7.94µM*	-10.5%	-27.3%
COc1ccc(-c2ccccc2)cc1NCc1ccc(OC)c(OC)c1	?	39.8µM*	10.3%	10µM*	39.8µM*	?
COc1ccc(-c2nnc(SCC(=O)NC(=O)NCc3ccccc3)o2)cc1	?	-23.0%	6.0%	44.7µM*	-21.5%	20.3%
COc1ccccc1N1CCN(C(=O)CN2C(=O)COc3ccc(S(=O)(=O)N4CCCC4)cc32)CC1	.	-13.6%	3.8%	27.4%[59 µM]	11.9%	54.2%
O=C(NN1C(=O)/C(=C/c2cccc(O)c2)SC1=S)c1ccccc1O	-0.4%	44.7µM*	4.8%	-8.2%[59 µM]	44.7µM*	-18.4%[57 µM]
CCN(CC(=O)Nc1ccc(NC(C)=O)cc1)C(=O)CN1C(=O)C2CCCCC2C1=O (centres undefined)	.	-10.8%	0.3%	21.1%[59 µM]	28.3%	35.2%
Cc1ccnc(NC(=O)Cc2ccc([N+](=O)[O-])cc2)c1	13.8%	-3.1%	-2.5%	.	50.1µM*	32.8%
COc1ccc(S(=O)(=O)N2c3ccc(Cl)cc3[C@](O)(c3ccccc3Cl)[C@@H]2C(=O)N2CCC[C@H]2C(N)=O)cc1OC	?	.	9.9%	-1.8%[12.7 µM]	.	.
COC(=O)c1cc(NS(=O)(=O)c2ccc(N3CCCCCC3)c([N+](=O)[O-])c2)cc(C(=O)OC)c1	-2.9%	?	4.0%	44.7µM*	?	-24.6%
Cc1ccc(C(=O)NN2C(=O)/C(=C/c3cccn3C)SC2=S)cc1	20µM*	?	9.1%	?	22.4µM*	?
CCOC(=O)c1ccc(NC(=O)COC)cc1	10.2%	0.0%	4.5%	-1.1%[12.7 µM]	0.1%	28.4%
COc1ccc2nc(NC(=O)c3ccc(-c4cccc([N+](=O)[O-])c4)o3)sc2c1	13.4%	.	-0.6%	?	79.4µM*	.
Cc1cc(C)cc(N(CC(=O)NCCSCc2ccccc2)S(C)(=O)=O)c1	2.4%	-15.8%[11.4 µM]	-3.6%	5.4%[12.7 µM]	-8.5%	-8.0%
COc1ccccc1C(=O)C1CCCN(C(=O)C2=CC(=O)CC(C)(C)O2)C1 (centres undefined)	13.5%	-2.3%	4.0%	4.5%	-1.4%	13.3%
O=C(CN1CCCc2ccccc21)Nc1cc(S(=O)(=O)N2CCCC2)ccc1Cl	.	-22.8%	3.5%	25.1µM*	-31.0%	32.7%
CCOc1ccc(-c2cc(N)n(S(=O)(=O)c3cccc4nsnc34)n2)cc1	3.4%	?	7.7%	22.4µM*	?	-11.8%
CCOC(=O)c1c(C)[nH]c(C(=O)OCC(=O)N(CC)c2c(N)n(Cc3ccccc3)c(=O)[nH]c2=O)c1C	.	-7.7%	.	.	.	25.3%
Cc1c(C(=O)N2CCCC2)oc2c1-c1nn(CC(=O)NCc3ccccc3F)cc1CC2	.	-17.2%	2.6%	-31.8%[59 µM]	?	11.4%
O=Cc1cc(N=Nc2ccccc2Cl)ccc1O	-13.5%	25.1µM*	9.6%	10µM*	10µM*	?
SMILES	Sfp PPTase inh	JMJD2A Tudor inh	TDP1 block	G9a block	BAZ2B block	HP1b chromo inh
COc1cc2ncc(C(=O)c3ccccc3)c(N3CCN(Cc4ccccc4)CC3)c2cc1OC	-16.0%	22.4µM*	.	35.5µM*	?	?
N#CCn1c(Cc2ccccc2)nc2ccccc2c1=O	17.5%	0.0%	.	28.7%[59 µM]	0.1%	31.8%
CN(C)CCSc1nc2cc(S(=O)(=O)N3CCCCC3)ccc2o1	.	-22.9%	0.8%	.	.	17.8%
COc1ccc(S(=O)(=O)N(C)C[C@H]2Oc3ccc(NS(=O)(=O)c4ccc(F)cc4)cc3C(=O)N([C@H](C)CO)C[C@@H]2C)cc1	.	-23.6%	1.2%	.	.	37.0%
CCC(=O)N1CCc2cc(S(=O)(=O)CCC(=O)N3CCCC(C)C3)ccc21 (centres undefined)	7.1%	3.6%	2.1%	-3.6%	-9.1%	14.8%[57 µM]
CCNC(=O)N1c2ccc(OC)cc2C(C)=CC1(C)C	-18.4%	-30.8%	3.8%	50.1µM*	?	-2.9%
COc1ccc2c(c1)C(=O)/C(=C/C=C/c1ccccc1)CC2	-13.3%	-28.2%[57.1 µM]	7.1%[56.1 µM]	31.6µM*	6.8%	28.6%
Cc1cc(C)c(S(=O)(=O)C(C)C)c(=O)[nH]1	20.0%	-10.0%	-1.3%	3.1%	-2.1%	-17.8%
COc1cccc(/C=N/n2c(C3CCCCC3)n[nH]c2=S)c1O	79.4µM*	25.1µM*	.	2.51µM*	-32.0%	16.3%
CCc1ccc(NC(=O)c2ccc(CNS(=O)(=O)c3ccc4c(c3)C(C)(C)C(=O)N4C)cc2)cc1	.	-18.7%	2.6%	0.3%[59 µM]	-8.1%	-2.7%
Cc1ccc(Oc2nc(CN3CCOCC3)nc3sc4c(c23)CCC(C)C4)cc1 (centres undefined)	?	?	4.4%	79.4µM*	?	-4.7%
COCCn1c(SCc2ccc(F)cc2)nc2c1c(=O)[nH]c(=O)n2C	44.7µM*	-7.4%	4.8%	.	2.7%	?
O=C(Cc1nc2ccccc2[nH]1)c1ccc([N+](=O)[O-])cc1	15.8µM*	-26.9%	10.1%	44.7µM*	-27.2%	18.5%
CCc1cccc(CC)c1NC(=O)C1CSC2(C)CCC(=O)N12 (centres undefined)	.	-7.1%	.	6.3%	-5.0%	28.5%
CCc1cccc(C)c1NC(=O)Cn1nnc(-c2nc(-c3ccccc3F)no2)c1N	.	-26.2%	-2.8%	?	56.2µM*	43.9%
C=CCOc1ccccc1C(=O)/C=C1/C(=O)Nc2ccccc21	79.4µM*	?	.	?	-34.2%	-12.6%
COC(=O)C(=C/C=C/c1ccco1)C(=O)OC	-1.1%	-8.7%	.	44.7µM*	-23.7%	38.4%
CC(C(=O)Nc1ccc(S(N)(=O)=O)cc1)N1CCc2ccccc21 (centres undefined)	4.1%	-28.2%	-5.8%	79.4µM*	-36.1%	-4.1%
O=C(CNC(=O)c1ccco1)OCC(=O)c1ccc([N+](=O)[O-])cc1	?	-31.9%	.	25.1µM*	2.9%	9.0%
CC1=C(SCc2ccccc2)C(=O)c2ccccc2C1=O	.	14.1µM*	.	.	.	?
COCCN(C(=O)COC(=O)c1ccccc1Nc1ccccc1)c1c(N)n(Cc2ccccc2)c(=O)[nH]c1=O	.	-23.0%	.	14.1µM*	-3.3%	11.0%
O=C(CN1CCN(c2ccccc2)CC1)N1CCc2ccccc21	13.6%	-19.7%	.	18.3%[0.501 µM]	-10.7%	11.0%
